# Experimental data reported in PubChem BioAssay (EPA / NIEHS).
# “And” between values parts separate entries of the source, which are not always exact repeats. Identical values can stand only once. Inconclusive results are not listed. Some structures have more than one record in an assay (separate samples or runs), and their calls can disagree. The source made the active and inactive calls. How the source made its calls, unless noted: active means hit-call score of the fitted dose curve at least 0.9, where 1 is the maximum; inconclusive means response in the unintended direction; inactive means score below 0.9.
# Columns and labels:
# [1] = biological target: mouse Peroxisome Proliferator-activated Receptor gamma (PPARg), Pparg (gene 19016) (UniProt P37238); assay: ATG_mPPARg_XSP2: Attagene TRANS-FACTORIAL Multi-Species (XSP2) HepG2 Assay for mouse Peroxisome Proliferator-activated Receptor gamma (PPARg) (AID 2283830);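 further: hits are gains in reporter mRNA above DMSO so AC50 marks activation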
# Sequence of mouse Peroxisome Proliferator-activated Receptor gamma (PPARg), Pparg (gene 19016) (P37238 whole entry, looked up, the tested form may be a part): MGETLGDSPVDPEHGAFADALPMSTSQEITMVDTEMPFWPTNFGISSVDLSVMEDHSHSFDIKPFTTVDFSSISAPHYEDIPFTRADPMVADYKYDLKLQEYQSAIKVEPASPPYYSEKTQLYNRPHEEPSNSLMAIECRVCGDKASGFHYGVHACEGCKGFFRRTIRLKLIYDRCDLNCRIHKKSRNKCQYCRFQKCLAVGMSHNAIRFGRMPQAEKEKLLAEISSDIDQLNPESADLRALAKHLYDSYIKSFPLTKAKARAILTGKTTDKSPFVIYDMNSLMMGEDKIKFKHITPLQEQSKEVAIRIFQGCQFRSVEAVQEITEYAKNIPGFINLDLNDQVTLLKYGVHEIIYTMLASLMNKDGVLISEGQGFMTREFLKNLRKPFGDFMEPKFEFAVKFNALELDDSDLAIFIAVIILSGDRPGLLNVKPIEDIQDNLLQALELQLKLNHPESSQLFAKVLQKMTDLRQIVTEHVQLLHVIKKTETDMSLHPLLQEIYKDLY
# In short: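 HepG2 cells transiently transfected with GAL4-UAS reporter units for chimeric NR-Gal4 proteins including mouse PPARg, exposed 24 h; medium contained 3 nM 6-alpha-fluorotestosterone and 1.5 nM norgestrel. Reporter mRNA quantified by RT-PCR, HpaI digestion and capillary electrophoresis, vs DMSO.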
# [2] = biological target: Nuclear receptor subfamily 1 group I member 2 (Mus musculus) (UniProt O54915); assay: ATG_mPXR_XSP2: Attagene TRANS-FACTORIAL Multi-Species (XSP1) HepG2 Assay for mouse Pregnane X Receptor (PXR) (AID 2283831)
# Sequence of Nuclear receptor subfamily 1 group I member 2 (Mus musculus) (O54915 whole entry, looked up, the tested form may be a part): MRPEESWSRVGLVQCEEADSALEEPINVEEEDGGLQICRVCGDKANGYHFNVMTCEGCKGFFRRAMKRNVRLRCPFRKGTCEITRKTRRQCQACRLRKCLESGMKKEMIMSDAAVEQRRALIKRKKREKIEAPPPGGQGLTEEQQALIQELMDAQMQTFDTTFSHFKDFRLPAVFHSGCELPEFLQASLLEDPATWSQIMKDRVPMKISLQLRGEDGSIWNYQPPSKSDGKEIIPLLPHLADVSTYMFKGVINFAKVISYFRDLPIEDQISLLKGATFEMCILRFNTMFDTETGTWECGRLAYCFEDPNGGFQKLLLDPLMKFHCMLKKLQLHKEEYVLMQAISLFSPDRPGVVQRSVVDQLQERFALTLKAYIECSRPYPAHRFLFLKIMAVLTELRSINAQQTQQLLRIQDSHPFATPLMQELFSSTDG
# In short: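 Transient HepG2 transfection, multiplexed GAL4-UAS reporters, NR-GAL4 chimeras. 24 h compound exposure. Readout: reporter mRNA, RT-PCR, fluorescent capillary electrophoresis; positive direction vs DMSO baseline.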
# [3] = biological target: zebrafish Thyroid Hormone Receptor alpha (TRa), thraa (gene 30670) (UniProt Q98867); assay: ATG_zfTRa_XSP2: Attagene TRANS-FACTORIAL Multi-Species (XSP1) HepG2 Assay for zebrafish Thyroid Hormone Receptor alpha (TRa) (AID 2283832);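 further: actives raise zebrafish TRa-Gal4 reporter transcript above DMSO baseline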
# Sequence of zebrafish Thyroid Hormone Receptor alpha (TRa), thraa (gene 30670) (Q98867 whole entry, looked up, the tested form may be a part): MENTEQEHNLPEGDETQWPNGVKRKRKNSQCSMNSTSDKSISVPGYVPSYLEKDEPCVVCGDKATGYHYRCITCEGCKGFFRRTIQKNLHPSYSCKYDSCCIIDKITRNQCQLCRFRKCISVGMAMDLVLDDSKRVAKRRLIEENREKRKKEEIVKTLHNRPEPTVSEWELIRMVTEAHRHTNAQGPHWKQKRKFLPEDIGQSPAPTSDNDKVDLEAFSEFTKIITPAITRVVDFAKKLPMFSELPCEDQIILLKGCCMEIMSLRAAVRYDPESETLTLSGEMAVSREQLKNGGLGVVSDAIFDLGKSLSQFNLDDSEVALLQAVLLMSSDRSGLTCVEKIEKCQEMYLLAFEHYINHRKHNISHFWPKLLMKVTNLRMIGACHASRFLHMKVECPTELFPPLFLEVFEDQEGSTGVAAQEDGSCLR
# In short: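 HepG2 transiently transfected with GAL4-UAS reporter units and chimeric zebrafish TRa-Gal4; reporter mRNA quantified after 24 h dosing by RT-PCR, HpaI digestion and capillary electrophoresis fluorescence. Gain of signal vs DMSO; XSP2 medium contains 3 nM 6-alpha-fluorotestosterone, 1.5 nM norgestrel.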
# [4] = test system: turtle Thyroid Hormone Receptor, alpha (TRa), gene 101949057; assay: ATG_trTRa_XSP2: Attagene TRANS-FACTORIAL Multi-Species (XSP1) HepG2 Assay for turtle Thyroid Hormone Receptor, alpha (TRa) (AID 2283834);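 further: hits raise reporter mRNA over the DMSO baseline so AC50 marks activators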
# In short: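 Readout: reporter mRNA induction, fluorescence after RT-PCR, HpaI digestion and capillary electrophoresis. Transiently transfected HepG2, exogenous NR-Gal4 chimera driving GAL4-UAS reporter, 24 h compound exposure. Activity fitted upward relative to DMSO baseline.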
# [5] = ATG_M_61_XSP2: Attagene TRANS-FACTORIAL Multi-Species (XSP2) HepG2 Assay for M61 Transcription Factor (Internal Marker) (AID 2283835; active means hit-call score of the fitted dose curve at least 0.9, where 1 is the maximum; inactive means score below 0.9;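 further: active means a rise in signal above the DMSO baseline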)
# Description: ATG_XSP2_multi-species_TRANS is a cell-based, multiplexed assay created by modifying the existing Attagene TRANS-FACTORIAL system to include a panel of nuclear receptors from some or all the following species: human (Homo sapiens), mouse (Mus musculus), frog (Xenopus laevis), zebrafish (Danio rerio), chicken (Gallus gallus), and turtle (Chrysemys picta). The ECOTOX-FACTORIAL format uses HepG2, a human liver cell line, with measurements taken at 24 hours after chemical dosing in a 24-well plate. Xsp2 included 3 nM 6-alpha-fluorotestosterone and 1.5 nM norgestrel to stimulate the androgen receptor.ATG_M_61_XSP2 is one of 29 assay components measured or calculated from the ATG_XSP2_multi-species_TRANS assay. It is designed to make measurements of mRNA induction, a form of inducible reporter, as detected with fluorescence intensity signals by Reverse transcription polymerase chain reaction (RT-PCR) and Capillary electrophoresis technology.This assay endpoint, ATG_M_61_XSP2, was analyzed in the positive analysis fitting direction relative to DMSO as the negative control and baseline of activity. Using a type of inducible reporter, measures of mRNA for gain-of-signal activity can be used to understand the background control at the transcription factor-level as they relate to the gene. Furthermore, this assay endpoint can be referred to as a secondary readout, because this assay has produced multiple assay endpoints where this one serves a background control function. To generalize the intended target to other relatable targets, this assay endpoint is annotated to the background measurement intended target family, where the subfamily is internal marker.
# Human liver HepG2 cells are transiently transfected with multiple reporter transcription units (MRTUs) in 6-well plates using FuGene 6 reagent (Roche; 3 ml FuGene/1 mg DNA). The MRTU constructs are regulated by a cis-regulating element (promoter). […] A major difference between the CIS and TRANS system is that in CIS activities of endogenous TFs are measured, whereas the TRANS assay evaluates changes in activities of exogenous, chimeric NR-Gal4 proteins. […] At the end of 24 hour incubation, total RNA was isolated using TriZol reagent (Invitrogen). The isolated RNA is then reverse-transcribed using oligo(dT) primer and Mo-MLV reverse transcriptase (Invitrogen) with DNAse I (Ambion) treatment for 30 min. The one-tenth of the produced cDNA was amplified by PCR using Taq DNA polymerase (Invitrogen) and two reporter sequence-specific primers. The PCR products were fluorescently labeled by primer extension with 6-arboxyfluorescein (6-FAM) 5'-labeled reporter sequence-specific primer (2 min at 95 C, 20 s at 68 C and 10 min at 72 C) and these products were digested with 5U of HpaI (New England Biolabs) for 2h at 37 C. The fragments were purified using Qiaquick PCR columns (Qiagen), analyzed on an ABI 3130xL genetic analyzer (Applied Biosystems) with peak positions identified by using a set of X-rhodamine (ROX)-labeled MapMarker1000 molecular weight standards (BioVentures). The raw capillary electrophoresis data was processed using Attagraph software (Attagene).
# [6] = biological target: zebrafish Thyroid Hormone Receptor beta (TRb), thrb (gene 30607) (UniProt Q9PVE4); assay: ATG_zfTRb_XSP2: Attagene TRANS-FACTORIAL Multi-Species (XSP1) HepG2 Assay for zebrafish Thyroid Hormone Receptor beta (TRb) (AID 2283836)
# Sequence of zebrafish Thyroid Hormone Receptor beta (TRb), thrb (gene 30607) (Q9PVE4 whole entry, looked up, the tested form may be a part): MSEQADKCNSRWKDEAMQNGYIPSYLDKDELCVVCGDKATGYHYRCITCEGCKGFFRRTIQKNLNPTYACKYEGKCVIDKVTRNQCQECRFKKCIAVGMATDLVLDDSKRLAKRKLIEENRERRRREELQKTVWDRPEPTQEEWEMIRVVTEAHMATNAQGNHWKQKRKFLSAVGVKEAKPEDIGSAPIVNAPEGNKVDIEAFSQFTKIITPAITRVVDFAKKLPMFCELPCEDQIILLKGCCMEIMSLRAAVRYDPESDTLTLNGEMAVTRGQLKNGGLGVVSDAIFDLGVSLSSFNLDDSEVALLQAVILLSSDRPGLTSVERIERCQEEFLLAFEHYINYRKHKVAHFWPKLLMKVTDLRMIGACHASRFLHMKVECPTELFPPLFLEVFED
# In short: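 HepG2 cells transiently transfected with chimeric zebrafish TRb-GAL4 reporter units, dosed 24 h with 3 nM 6-alpha-fluorotestosterone and 1.5 nM norgestrel present. Reporter mRNA quantified by RT-PCR and capillary electrophoresis; gain fitted against DMSO.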
# [7] = ATG_XTT_Cytotoxicity_XSP2: Cytotoxicity Assessment in the Attagene TRANS-FACTORIAL Multi-Species (XSP2) HepG2 Assay (AID 2283837)
# In short: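 HepG2 cells, transiently transfected with multiple reporter constructs, exposed to chemical for 24 h. Cell number assessed with XTT fluorescence read-out; loss of signal fitted relative to DMSO.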
# [8] = biological target: human Thyroid hormone Receptor alpha (TRa), THRA (gene 7067) (UniProt P10827); assay: ATG_hTRa_XSP2: Attagene TRANS-FACTORIAL Multi-Species (XSP2) HepG2 Assay for human Thyroid hormone Receptor alpha (TRa) (AID 2283838)
# Sequence of human Thyroid hormone Receptor alpha (TRa), THRA (gene 7067) (P10827 whole entry, looked up, the tested form may be a part): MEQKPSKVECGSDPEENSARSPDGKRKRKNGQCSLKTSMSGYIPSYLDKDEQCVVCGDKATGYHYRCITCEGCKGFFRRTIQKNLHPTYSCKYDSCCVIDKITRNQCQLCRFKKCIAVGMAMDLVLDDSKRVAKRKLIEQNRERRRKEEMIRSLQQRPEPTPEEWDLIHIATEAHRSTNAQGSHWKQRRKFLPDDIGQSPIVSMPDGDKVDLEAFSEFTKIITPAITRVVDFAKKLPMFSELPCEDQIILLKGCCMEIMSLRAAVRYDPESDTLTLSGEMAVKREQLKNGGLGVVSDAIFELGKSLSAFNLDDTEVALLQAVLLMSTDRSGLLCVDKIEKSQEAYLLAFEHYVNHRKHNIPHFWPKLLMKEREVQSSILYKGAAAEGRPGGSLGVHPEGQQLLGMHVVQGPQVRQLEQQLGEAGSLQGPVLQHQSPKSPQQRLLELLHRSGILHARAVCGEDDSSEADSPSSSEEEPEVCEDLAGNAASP
# In short: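 HepG2 cells were transiently transfected with GAL4-UAS reporter units for chimeric human TRa-Gal4 and dosed for 24 hours, with 3 nM 6-alpha-fluorotestosterone and 1.5 nM norgestrel present. Reporter mRNA was quantified by RT-PCR, FAM labelling and capillary electrophoresis, with gain of signal fitted versus DMSO.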
# [9] = biological target: frog Thyroid hormone Receptor alpha (TRa), thra-a (gene 397942) (UniProt P15204); assay: ATG_frTRa_XSP2: Attagene TRANS-FACTORIAL Multi-Species (XSP2) HepG2 Assay for frog Thyroid hormone Receptor alpha (TRa) (AID 2283839);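 on AC50: AC50 reflects induction of frog TRa-driven reporter mRNA above DMSO baseline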
# Sequence of frog Thyroid hormone Receptor alpha (TRa), thra-a (gene 397942) (P15204 whole entry, looked up, the tested form may be a part): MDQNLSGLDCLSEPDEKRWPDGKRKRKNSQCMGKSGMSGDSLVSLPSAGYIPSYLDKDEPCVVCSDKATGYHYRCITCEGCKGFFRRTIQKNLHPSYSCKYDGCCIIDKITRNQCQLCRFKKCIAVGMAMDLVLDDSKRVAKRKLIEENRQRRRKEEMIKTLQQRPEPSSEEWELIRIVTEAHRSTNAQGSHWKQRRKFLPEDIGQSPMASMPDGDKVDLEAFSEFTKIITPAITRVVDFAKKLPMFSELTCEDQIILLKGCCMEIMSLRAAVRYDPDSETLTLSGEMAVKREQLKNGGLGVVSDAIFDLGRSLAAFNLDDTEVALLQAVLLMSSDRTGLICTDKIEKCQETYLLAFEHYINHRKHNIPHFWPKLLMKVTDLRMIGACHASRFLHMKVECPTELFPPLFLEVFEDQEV
# In short: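 Read-out: fluorescent reporter-transcript fragments resolved by capillary electrophoresis after RT-PCR and HpaI cut. Human HepG2 liver cells carry a transfected frog TRα-Gal4 chimera driving a UAS reporter; 24 h exposure, DMSO baseline, positive-direction fit.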
# [10] = test system: zebrafish Peroxisome Proliferator-activated Receptor gamma (PPARg), gene 557037; assay: ATG_zfPPARg_XSP2: Attagene TRANS-FACTORIAL Multi-Species (XSP2) HepG2 Assay for zebrafish Peroxisome Proliferator-activated Receptor gamma (PPARg) (AID 2283833);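 further: reporter mRNA from a zebrafish PPARg GAL4 chimera measured by RT-PCR and capillary electrophoresis; actives increase reporter signal over DMSO so AC50 reflects activation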
# In short: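 Transfect HepG2 with multiplexed GAL4-UAS reporter constructs; dose chemical 24 h; isolate RNA, reverse-transcribe, PCR-amplify, label and digest reporter products; resolve by capillary electrophoresis. Activity taken as increase over DMSO.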
smiles,measurement,setting,value
CC(C)(C)c1ccc(S)cc1,outcome,[1],inactive
same,outcome,[2],inactive
same,outcome,[3],inactive
same,outcome,[4],inactive
same,outcome,[5],inactive
same,outcome,[6],inactive
same,outcome,[7],inactive
same,outcome,[8],inactive
same,outcome,[9],inactive
CCCCCC(=O)O[C@]1(C(C)=O)CC[C@H]2[C@@H]3CCC4=CC(=O)CC[C@]4(C)[C@H]3CC[C@@]21C,AC50,[1],7.63 µM (active) and 3.17 µM (active)
same,outcome,[2],inactive
same,outcome,[3],inactive
same,AC50,[10],132 µM (active)
same,outcome,[5],inactive
same,outcome,[6],inactive
same,outcome,[7],inactive
CC/C(=C(\c1ccccc1)c1ccc(OCCN(C)C)cc1)c1ccccc1,outcome,[2],inactive
same,outcome,[3],inactive
same,outcome,[10],inactive
same,outcome,[5],inactive
same,outcome,[6],inactive
same,outcome,[9],inactive
O=c1cc(-c2ccc(O)cc2)oc2cc(O)cc(O)c12,AC50,[1],27.5 µM (active) and 16.2 µM (active)
same,AC50,[2],26.9 µM (active)
same,outcome,[3],inactive
same,outcome,[10],inactive
same,AC50,[4],26.7 µM (active)
same,outcome,[4],inactive
same,outcome,[6],inactive
same,outcome,[7],inactive
same,AC50,[8],6.26 µM (active)
same,outcome,[8],inactive
same,AC50,[9],39.2 µM (active) and 44.6 µM (active)
C#C[C@]1(O)CC[C@H]2[C@@H]3CCc4cc(O)ccc4[C@H]3CC[C@@]21C,outcome,[3],inactive
same,outcome,[4],inactive
same,outcome,[5],inactive
same,outcome,[6],inactive
CCCCCCCCOC(=O)c1ccc(O)cc1,outcome,[2],inactive
same,outcome,[3],inactive
same,outcome,[10],inactive
same,outcome,[4],inactive
same,outcome,[5],inactive
same,outcome,[6],inactive
same,AC50,[7],41.3 µM (active)
same,outcome,[8],inactive
same,outcome,[9],inactive
